Screening results deposited in PubChem BioAssay by several laboratories.
FBA Mtb inh: Mtb FBA enzyme inhibitors, primary screen, biochemical, fluorescence, strain H37Rv. Fructose-bisphosphate aldolase (Mycobacterium tuberculosis (strain ATCC 25618 / H37Rv)), …. purified M. tuberculosis FBA, fluorescence read-out. inhibition, % at 1 µM. hit rate 2.3% among 360,000; in the data active means inhibition above about 27%;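 further: 0% = vehicle and 100% = reference inhibitor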
Target sequence (P9WQA3 whole entry, looked up): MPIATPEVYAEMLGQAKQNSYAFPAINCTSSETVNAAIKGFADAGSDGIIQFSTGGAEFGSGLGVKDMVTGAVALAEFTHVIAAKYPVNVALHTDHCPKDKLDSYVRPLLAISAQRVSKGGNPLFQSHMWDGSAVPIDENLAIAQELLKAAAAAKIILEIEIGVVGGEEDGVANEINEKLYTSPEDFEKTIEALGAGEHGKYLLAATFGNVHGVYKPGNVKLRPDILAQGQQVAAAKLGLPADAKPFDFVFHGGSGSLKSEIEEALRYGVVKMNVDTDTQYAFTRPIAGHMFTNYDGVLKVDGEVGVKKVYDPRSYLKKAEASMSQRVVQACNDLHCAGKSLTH
GDH-TPI inh: GDH-TPI coupling enzyme inhibitors, primary screen, artefact control for M. tuberculosis FBA inhibitor project, biochemical, absorbance, full deck. GDH-TPI coupled enzyme counterscreen, NADH absorbance. inhibition, % at 4.8 µM. hit rate 1.2% among 360,000. AID 588335, 2011; in the data active means inhibition above about 30%;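 further: 0% = DMSO wells and 100% = wells lacking the enzyme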
Mtb UGM inh: M. tuberculosis UGM enzyme inhibitors, primary screen, biochemical, fluorescence polarization, single point; purified UGM, fluorescence polarization probe displacement; hit rate 0.06% among 320,000; UDP-galactopyranose mutase (Mycobacterium tuberculosis (strain ATCC 25618 / H37Rv)), …; inhibition, % at 10 µM; in the data active means inhibition above about 10%, passing the limit was not always enough; inconclusive means no clear call, values can overlap the other calls
Rv3671c inh: Rv3671c serine protease inhibitors, primary screen, biochemical, fluorescence polarization, M. tuberculosis H37Rv | hit rate 0.048% among 320,000 | inhibition, % at 5.96 µM; in the data active means inhibition above about 38%;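 further: extracellular domain of Rv3671c used as enzyme; 0% = enzyme with DMSO and 100% = no enzyme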
* marks the source's active call; other numbers are inactive results; ? = inconclusive; nt = no result shown; + = active, no number. An excerpt weighted towards active compounds, which were near 3.5% of everything screened.

SMILES	FBA Mtb inh	GDH-TPI inh	Mtb UGM inh	Rv3671c inh
CCc1cc(=O)oc2c3c(cc(OCC(=O)NC4CC4)c12)OC(C)(C)CC3	+	19	0	10
O=c1c(-c2ccc(Br)cc2)coc2c(CN3CCOCC3)c(O)ccc12	19	0	1	2
Cc1cc(-c2ccccc2)[nH]c(=O)c1S(=O)(=O)c1ccccc1	107*	27	1	-1
COc1ccc(CCNC(=O)CN2C(=O)C(=O)N(C3CCCC3)C2=O)cc1OC	-1	3	2	-1
O=C(O)CCCN1C(=O)C(=O)/C(=C(/O)c2ccc(Cl)cc2)C1c1ccccc1 (centres undefined)	4	41*	6	-14
COc1cc2cc(C(=O)NCCc3ccccc3)[nH]c2cc1OC	160*	3	4	nt
CN(C)c1ccc(C=C2C(=O)NC(=O)NC2=O)cc1	-3	31*	nt	nt
CCOC(=O)CN(Cc1ccccc1)C(=O)OC(C)(C)C	nt	nt	3	3
CC1CCC(C(C)C)C(=O)/C1=C/c1ccc(N)cc1 (centres undefined)	0	36*	-1	12
Cc1cc(=O)oc2cc(NC(=O)CCCC(=O)O)ccc12	+	19	-1	-8
CC1CCC(NC(=O)COC(=O)c2ccco2)CC1 (centres undefined)	2	1	2	5
COc1cc(/C=N/NC(=O)c2ccc(Cl)c(S(N)(=O)=O)c2)ccc1OCC(N)=O	4	43*	-1	-4
CC(=O)N1N=C(c2ccccc2)CC1c1ccccc1 (centres undefined)	-1	7	-1	9
O=C(N/N=C/c1cc2ccccc2nc1Cl)/C(=C/c1cccs1)NC(=O)c1ccccc1	1	23	0	-130
N#Cc1nc(-c2ccc(OCc3ccccc3)cc2)oc1NCc1cccnc1	7	8	2	1
CC(C)/C=N/Nc1nc2c(c(=O)n(C)c(=O)n2C)n1C	-1	9	1	8
COc1ccc(Cc2[nH]n3c(=O)cc(C(C)C)nc3c2-c2ccccc2)cc1	17	8	1	4
O=C(O)Cc1ccc(C(=O)c2cccs2)s1	-9	37*	-1	8
Cc1c(N)cc2c(c1N)C(C)(C)CC2(C)C	0	0	nt	nt
COc1cc2cc(C)c(SCC(=O)N3CCN(C(=O)c4ccco4)CC3)nc2cc1OC	10	44*	1	-1
CCCN1CCC(=O)NC1=S	2	-1	nt	nt
Cc1cc(C)c(NC(=O)CNC(=O)CN(C)Cc2ccc(Br)s2)c(C)c1	3	0	-7	2
Cc1cc(OC(C)C(=O)NCc2cccnc2)c2c3c(c(=O)oc2c1)CCC3 (centres undefined)	21	6	-1	-7
CC(C)CNC(=O)c1c(N)n(Cc2ccco2)c2nc3ccccc3nc12	55*	12	0	-34
COc1ccc(/C=C/C(=O)Nc2cccnc2Cl)cc1	1	31*	2	9
SMILES	FBA Mtb inh	GDH-TPI inh	Mtb UGM inh	Rv3671c inh
Cc1ccc(NC(=O)C2CCCN(S(=O)(=O)c3c(C)noc3/C=C/N(C)C)C2)c(C)c1 (centres undefined)	-2	36*	-2	-12
C[C@@H]1C[C@H]2[C@@H]3CCC4=CC(=O)C=C[C@]4(C)[C@@]3(Cl)[C@@H](O)C[C@]2(C)[C@@]1(OC(=O)c1ccco1)C(=O)CCl	0	-1	1	-47
COC(=O)c1c(NC(=O)CN2C(=O)C(=O)N(C(C)C)C2=O)sc(C)c1C	3	0	0	-2
C=CCn1c(-c2ccccc2)ccc(C#N)c1=O	1	-6	-1	-6
COc1cccc(CN(C)S(=O)(=O)c2ccccc2Br)c1	4	-1	nt	nt
Cc1ccc(C(=O)N2CCN(c3ccc(NC(=O)COc4ccccc4C)cc3)CC2)cc1	4	0	-3	7
NC(=S)N=Nc1c(O)cc(O)c2[nH]c(=O)ccc12	-4	37*	nt	nt
Cc1ccc(-n2ccc(=O)c(C(=O)Nc3ccc(S(=O)(=O)Nc4onc(C)c4C)cc3)n2)cc1	-2	27	0	-3
CCO/C=C1/C(=O)N(c2ccc(OC)cc2)C(=O)c2ccccc21	12	-1	-1	-10
CCN1C(=O)[C@H]2[C@@H](c3ccc(-c4cc(C(C)=O)cs4)cc3)N3CCC[C@@]3(C(=O)OC)[C@H]2C1=O	8	40*	-1	-4
O=c1cc(-c2ccncc2)oc2c1ccc1ccccc12	11	7	2	-13
O=C(COc1ccc2ccc(=O)oc2c1)NCCCn1ccnc1	13	2	-1	-6
CCCCc1cc(=O)oc2cc(O)ccc12	+	5	3	-1
O=C(NC1CC1)c1cccc(NC(=O)C2CCCCC2)c1	-1	-7	nt	nt
O=C(CCNS(=O)(=O)c1ccccc1)NCC1CCCCC1	3	-6	nt	nt
Nc1ccccc1-c1n[nH]c(=S)s1	61*	11	nt	nt
COc1cc(C(=O)N/C(=C\c2cn(S(=O)(=O)N(C)C)c3ccccc23)C(=O)N2CCCC2)cc(OC)c1OC	1	20	-2	1
CNC(=S)N(C)CCc1cc2c(c(OC)c1C=C1C(=O)NC(=O)NC1=O)OCO2	-1	38*	-2	6
Fc1ccc(-c2nc3nc4ccccc4nc3n2Cc2ccco2)cc1	-3	40*	-1	-6
C[C@]12CCC(=O)C=C1C=C[C@@H]1[C@@H]2CC[C@@]2(C)[C@H]1CC[C@@]21CCC(=O)O1	0	0	-2	nt
COc1cc(OC)cc(-c2c(C#Cc3ccsc3)c3cc(-c4ccc(OC)c(F)c4)ccc3n2C)c1	4	32*	1	-11
CNc1cncc(-c2ccc(CN(C)C)cc2)n1	+	6	nt	nt
COc1ccccc1NCC(=O)N/N=C/C=C/c1ccccc1	-1	14	-1	8
CCNc1nc(OC)nc(N2CCC(Cc3ccccc3)CC2)n1	2	11	-4	-8
COc1cc(/C=N/NC(=S)Nc2cccc(S(=O)(=O)N(C)C)c2)ccc1O	1	45*	nt	4
SMILES	FBA Mtb inh	GDH-TPI inh	Mtb UGM inh	Rv3671c inh
CCCCNC(=O)c1cc2c(=O)n3cccc(C)c3nc2n(Cc2ccccc2)c1=N	150*	1	-1	-4
N#Cc1c(N)nc(Sc2ccc(Cl)cc2)c(C#N)c1-c1ccccc1Cl	1	5	-2	7
COc1ccc(/C=C2\SC(N3CCCCC3)=NC2=O)cc1	2	47*	4	1
O=C(O)CC1S/C(=N/N=C/C=C/c2ccccc2)NC1=O (centres undefined)	-2	50*	3	2
C=C(C)Cc1c(C)c(C#N)c2[nH]c3ccccc3n2c1=O	+	-1	2	-7
COc1ccc2cc(CN(CC3CCCO3)S(=O)(=O)c3ccccc3Cl)c(=O)[nH]c2c1 (centres undefined)	6	32*	2	2
